PubChem BioAssay (NCI)
Compounds without any hit were thinned out: in the full panel of roughly 83,000, 20% have a hit.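 Step 1: grow cells in 96-well plates. Step 2: add test compound at a single concentration. Step 3: incubate 48 h. Step 4: record percent growth.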 Active and inactive are the calls of the source. How the source made its calls: active means growth percent below 10; inactive means the rest.

Tests used:
Assay in all cases: NCI-60 one-dose screen, 48 h (100 = growth as untreated, 0 = no growth, -100 = all killed)
Conditions in all cases: 10 µM unless noted
RPMI-8226 leukemia = test system: RPMI-8226 leukemia
OVCAR-8 ovarian = test system: OVCAR-8 ovarian
OVCAR-5 ovarian = test system: OVCAR-5 ovarian
OVCAR-4 ovarian = test system: OVCAR-4 ovarian
SK-OV-3 ovarian = test system: SK-OV-3 ovarian
IGROV1 ovarian = test system: IGROV1 ovarian
OVCAR-3 ovarian = test system: OVCAR-3 ovarian
HS 578T breast = test system: HS 578T breast
NCI/ADR-RES ovarian = test system: NCI/ADR-RES ovarian
T-47D breast = test system: T-47D breast
BT-549 breast = test system: BT-549 breast
MDA-MB-435 melanoma = test system: MDA-MB-435 melanoma
SW-620 colon = test system: SW-620 colon
MCF7 breast = test system: MCF7 breast
HCT-116 colon = test system: HCT-116 colon
HCC-2998 colon = test system: HCC-2998 colon
KM12 colon = test system: KM12 colon
SR leukemia = test system: SR leukemia

Measured: growth

CCN(CC)c1ccc(C(=N)c2ccc(N(CC)CC)cc2)cc1
active: RPMI-8226 leukemia -32.1% | OVCAR-8 ovarian -8.61% | OVCAR-5 ovarian -22.1% | SK-OV-3 ovarian -36.6% | IGROV1 ovarian -24.8% | OVCAR-3 ovarian -38.3% | HS 578T breast -47.2% | NCI/ADR-RES ovarian -49.9% | T-47D breast -27.9% | BT-549 breast 8.11% | MDA-MB-435 melanoma -35.2% | SW-620 colon -21% | MCF7 breast -18.9% | HCT-116 colon -60.1% | HCC-2998 colon -74.5% | KM12 colon -38.2%
inactive: OVCAR-4 ovarian 12.7%

COc1ccc(NC(=O)c2c(Nc3ccc(OC)cc3OC)n[nH]c2N)c(OC)c1
inactive: RPMI-8226 leukemia 91% | OVCAR-8 ovarian 96.4% | OVCAR-5 ovarian 96.3% | OVCAR-4 ovarian 102% | SK-OV-3 ovarian 92% | IGROV1 ovarian 93.7% | OVCAR-3 ovarian 106% | HS 578T breast 96% | NCI/ADR-RES ovarian 101% | T-47D breast 83% | BT-549 breast 93.7% | MDA-MB-435 melanoma 95.2% | SW-620 colon 102% | MCF7 breast 76.4% | HCT-116 colon 90.1% | HCC-2998 colon 107% | KM12 colon 102%

Oc1ccc(Cl)cc1-c1cc(-c2ccc(F)cc2)n[nH]1
inactive: RPMI-8226 leukemia 28.2% | OVCAR-8 ovarian 73.4% | OVCAR-5 ovarian 83.6% | OVCAR-4 ovarian 25.3% | SK-OV-3 ovarian 74.8% | IGROV1 ovarian 40% | OVCAR-3 ovarian 49.8% | HS 578T breast 65.4% | NCI/ADR-RES ovarian 66.4% | T-47D breast 24.3% | BT-549 breast 84.7% | MDA-MB-435 melanoma 83% | SW-620 colon 75.5% | MCF7 breast 15.8% | HCT-116 colon 51.5% | HCC-2998 colon 37.8% | KM12 colon 37%

Cc1ccc(C(=O)C2=Cc3cc4ccccc4n3Cc3cnnn32)cc1
inactive: RPMI-8226 leukemia 99.9% | OVCAR-8 ovarian 106% | OVCAR-5 ovarian 96.2% | OVCAR-4 ovarian 104% | SK-OV-3 ovarian 99.6% | IGROV1 ovarian 104% | OVCAR-3 ovarian 109% | HS 578T breast 94% | NCI/ADR-RES ovarian 108% | T-47D breast 77.8% | BT-549 breast 89.4% | MDA-MB-435 melanoma 71.7% | SW-620 colon 105% | MCF7 breast 90.9% | HCT-116 colon 94.1% | HCC-2998 colon 98.7% | KM12 colon 83.4%

COc1cc(-c2nn(-c3cccc(NC(=O)Nc4ccc(Cl)c(Cl)c4)c3)cc2-c2ccncc2)ccc1Cl
active: RPMI-8226 leukemia -11.6% | OVCAR-8 ovarian -17.2% | OVCAR-3 ovarian -10% | HS 578T breast -6.95% | NCI/ADR-RES ovarian 0.321% | T-47D breast 2.98% | BT-549 breast 6.23% | MDA-MB-435 melanoma -45.8% | MCF7 breast 1.73% | HCT-116 colon 8.67% | HCC-2998 colon 2.84% | KM12 colon 1.3%
inactive: OVCAR-5 ovarian 38% | OVCAR-4 ovarian 19.8% | SK-OV-3 ovarian 11.8% | IGROV1 ovarian 23.9% | SW-620 colon 13.4%

C=COC(=O)CCCCCCCCC
inactive: RPMI-8226 leukemia 100% | OVCAR-8 ovarian 101% | OVCAR-5 ovarian 111% | OVCAR-4 ovarian 109% | SK-OV-3 ovarian 111% | IGROV1 ovarian 97.1% | OVCAR-3 ovarian 120% | HS 578T breast 102% | NCI/ADR-RES ovarian 103% | T-47D breast 110% | BT-549 breast 108% | MDA-MB-435 melanoma 106% | SW-620 colon 99.1% | MCF7 breast 101% | HCT-116 colon 109% | HCC-2998 colon 101% | KM12 colon 106%

CC(O)CN1CCCCC1 (stereo not drawn)
inactive: RPMI-8226 leukemia 113% | OVCAR-8 ovarian 105% | OVCAR-5 ovarian 110% | OVCAR-4 ovarian 109% | SK-OV-3 ovarian 107% | IGROV1 ovarian 106% | OVCAR-3 ovarian 105% | HS 578T breast 113% | NCI/ADR-RES ovarian 106% | T-47D breast 137% | BT-549 breast 101% | MDA-MB-435 melanoma 105% | SW-620 colon 102% | MCF7 breast 103% | HCT-116 colon 110% | HCC-2998 colon 115% | KM12 colon 106%

CCC(=O)OC1=CN2C(=NC(c3ccc(N)cc3)=CC2c2cc(OC)c(OC)c(OC)c2)S1 (stereo not drawn)
inactive: RPMI-8226 leukemia 17.9% | OVCAR-8 ovarian 36.6% | OVCAR-5 ovarian 77.7% | OVCAR-4 ovarian 57.3% | SK-OV-3 ovarian 68.1% | IGROV1 ovarian 65.4% | OVCAR-3 ovarian 24.1% | HS 578T breast 49% | NCI/ADR-RES ovarian 66.9% | T-47D breast 58.2% | BT-549 breast 26.8% | MDA-MB-435 melanoma 23.1% | SW-620 colon 28.3% | MCF7 breast 16.7% | HCT-116 colon 17.9% | HCC-2998 colon 89% | KM12 colon 47.4%

COc1ccc(C2C=C(c3ccc(Cl)cc3)N=C3SC=C(C)N32)c(Br)c1 (stereo not drawn)
inactive: RPMI-8226 leukemia 14.9% | OVCAR-8 ovarian 18.6% | OVCAR-5 ovarian 67% | OVCAR-4 ovarian 48.1% | SK-OV-3 ovarian 35.3% | IGROV1 ovarian 46.1% | OVCAR-3 ovarian 10.8% | HS 578T breast 56.3% | NCI/ADR-RES ovarian 33.2% | T-47D breast 39.3% | BT-549 breast 19.7% | SW-620 colon 24.2% | MCF7 breast 10.2% | HCT-116 colon 16%
active: MDA-MB-435 melanoma 9.2%

COC(=O)c1nc(-c2ccccc2)oc1S(=O)(=O)N1CCN(c2cccc(Cl)c2)CC1
inactive: RPMI-8226 leukemia 36.6% | OVCAR-8 ovarian 76.3% | OVCAR-5 ovarian 81.9% | OVCAR-4 ovarian 103% | SK-OV-3 ovarian 92.9% | IGROV1 ovarian 77.8% | OVCAR-3 ovarian 69.2% | HS 578T breast 85.7% | NCI/ADR-RES ovarian 89.2% | T-47D breast 66.2% | BT-549 breast 71% | MDA-MB-435 melanoma 69.8% | SW-620 colon 61.7% | MCF7 breast 39.2% | HCT-116 colon 54.8% | HCC-2998 colon 98.8% | KM12 colon 95.1%

COc1cc(Nc2ncccc2C(=O)NCc2cn(Cc3cccc(Oc4ccccc4)c3)nn2)cc(OC)c1
inactive: SR leukemia 25.3% | OVCAR-8 ovarian 53.9% | OVCAR-5 ovarian 83.2% | OVCAR-4 ovarian 70.6% | IGROV1 ovarian 58.5% | HS 578T breast 49.1% | T-47D breast 50.3% | BT-549 breast 43.8% | SW-620 colon 31.4% | HCT-116 colon 19.5% | HCC-2998 colon 55% | KM12 colon 16.7%
active: OVCAR-3 ovarian -2.42% | NCI/ADR-RES ovarian 9.54% | MDA-MB-435 melanoma -15.3%

COc1ccc(/C=C/c2c(C(C)=O)c(C)nc3ccccc23)cc1
inactive: RPMI-8226 leukemia 60.2% | OVCAR-8 ovarian 85.2% | OVCAR-5 ovarian 77% | OVCAR-4 ovarian 70.1% | SK-OV-3 ovarian 80.8% | IGROV1 ovarian 76.7% | OVCAR-3 ovarian 97.6% | HS 578T breast 106% | NCI/ADR-RES ovarian 86.6% | T-47D breast 39.5% | BT-549 breast 61.6% | MDA-MB-435 melanoma 69.1% | SW-620 colon 86.8% | MCF7 breast 85.8% | HCT-116 colon 70.8% | HCC-2998 colon 93.3% | KM12 colon 93%

COc1ccc(S(=O)(=O)n2cc(C(=O)C(=O)Nc3ccncc3)c3ccccc32)cc1F
inactive: RPMI-8226 leukemia 48.6% | OVCAR-8 ovarian 69% | OVCAR-5 ovarian 81.1% | OVCAR-4 ovarian 73.4% | SK-OV-3 ovarian 85% | IGROV1 ovarian 72% | OVCAR-3 ovarian 85.6% | HS 578T breast 88.1% | NCI/ADR-RES ovarian 67.2% | T-47D breast 67.9% | BT-549 breast 77% | MDA-MB-435 melanoma 58% | SW-620 colon 83.3% | MCF7 breast 69.8% | HCT-116 colon 69.5% | HCC-2998 colon 73.5% | KM12 colon 75%

COc1ccc(-c2[nH]nc(N)c2-c2cc(OC)c3c(c2)OCO3)cc1
active: NCI/ADR-RES ovarian 8.74% | MDA-MB-435 melanoma -12.8%
inactive: RPMI-8226 leukemia 81.3% | OVCAR-8 ovarian 77.2% | OVCAR-5 ovarian 70% | OVCAR-4 ovarian 89.3% | SK-OV-3 ovarian 76.7% | IGROV1 ovarian 73.9% | OVCAR-3 ovarian 64.9% | HS 578T breast 40.4% | T-47D breast 62% | BT-549 breast 59.2% | SW-620 colon 20.5% | MCF7 breast 32.3% | HCT-116 colon 30.9% | HCC-2998 colon 44.3% | KM12 colon 27.8%

O=C(Nc1ccc2c(c1)OCO2)C(=O)c1c[nH]c2cc(F)ccc12
inactive: RPMI-8226 leukemia 64% | OVCAR-8 ovarian 59% | OVCAR-5 ovarian 77.6% | OVCAR-4 ovarian 50.7% | SK-OV-3 ovarian 59.7% | IGROV1 ovarian 59.6% | OVCAR-3 ovarian 50.5% | HS 578T breast 50.1% | NCI/ADR-RES ovarian 47.6% | T-47D breast 46.7% | BT-549 breast 70.3% | MDA-MB-435 melanoma 34.7% | SW-620 colon 34.3% | MCF7 breast 57.7% | HCT-116 colon 56.7% | HCC-2998 colon 25.3% | KM12 colon 27.1%

CCOC(=O)c1ccc(NC(=O)N2CC(C)OC(C)C2)cc1 (stereo not drawn)
inactive: SR leukemia 98.7% | OVCAR-5 ovarian 94% | OVCAR-4 ovarian 96.8% | SK-OV-3 ovarian 99.5% | IGROV1 ovarian 73.6% | OVCAR-3 ovarian 109% | HS 578T breast 101% | NCI/ADR-RES ovarian 100% | T-47D breast 94.4% | BT-549 breast 97.8% | MDA-MB-435 melanoma 105% | SW-620 colon 106% | MCF7 breast 96.4% | HCT-116 colon 102% | HCC-2998 colon 105% | KM12 colon 108%

COc1cc(-c2nn(-c3cccc(NC(=O)Nc4cc(C(F)(F)F)cc(C(F)(F)F)c4)c3)cc2-c2ccncc2)ccc1Cl
inactive: OVCAR-5 ovarian 16.3% | OVCAR-4 ovarian 17.2% | IGROV1 ovarian 19.9%
active: RPMI-8226 leukemia -11.7% | OVCAR-8 ovarian -12.7% | SK-OV-3 ovarian -9.79% | OVCAR-3 ovarian -57.9% | HS 578T breast -25.8% | NCI/ADR-RES ovarian 1.11% | T-47D breast 4.45% | BT-549 breast -8.96% | MDA-MB-435 melanoma -58.3% | SW-620 colon -2.89% | MCF7 breast 1.74% | HCT-116 colon -43.6% | HCC-2998 colon -10.8% | KM12 colon -14.8%

COC(=O)C(Sc1ccc(Cl)cc1)C1SC(=S)N(Cc2ccccc2)C1=O (stereo not drawn)
inactive: SR leukemia 50.8% | OVCAR-5 ovarian 118% | SK-OV-3 ovarian 108% | OVCAR-3 ovarian 105% | HS 578T breast 106% | NCI/ADR-RES ovarian 102% | T-47D breast 81.7% | BT-549 breast 84.1% | MDA-MB-435 melanoma 90.4% | SW-620 colon 98.3% | MCF7 breast 77.2% | HCT-116 colon 89.7% | HCC-2998 colon 103% | KM12 colon 99.6%
